# In PubChem BioAssay (NCATS):
# Records with an inconclusive call do not appear. Where a call stands in place of a potency, no number is given. Active and inactive are the calls of the source. Unless noted, the call rests on the fitted dose curve.
# Assays:
# [1] = molecular target: Alpha-galactosidase (Coffea arabica) (UniProt Q42656); experiment: Counterscreen for Glucocerebrosidase Inhibitors: qHTS Assay for Coffee Bean alpha-Galactosidase at pH 4.5 (AID 957; active means well fitted curve in the direction sought with a large enough effect; an effect the other way counts as inactive or inconclusive)
# How it was run: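 Fluorogenic qHTS at pH 4.5 (citrate buffer with Tween-20): 2 nM enzyme, 80 uM 4-MU-alpha-galactoside substrate, compound titrated 0.7 nM to 77 uM, 20 min room temperature. Glycine/NaOH stop; 4-MU read Ex 365/Em 440; Hill-equation AC50 against no-enzyme and enzyme controls.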
# [2] = molecular target: Alpha-galactosidase (Coffea arabica) (UniProt Q42656); experiment: Counterscreen for Glucocerebrosidase Inhibitors: qHTS Assay for Coffee Bean alpha-Galactosidase at pH 5.9 (AID 998; active means well fitted curve in the direction sought with a large enough effect; an effect the other way counts as inactive or inconclusive)
# How it was run: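 In 50 mM citric acid pH 5.9 with 0.005% Tween-20, coffee bean enzyme hydrolyses 80 uM 4-MU alpha-D-galactopyranoside over 20 min at RT. Activity is normalized to controls; AC50 comes from Hill-modelled concentration-response data.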
# [3] = Validation screen for inhibitors of Lassa infection (AID 463096)
# [4] = Inducers of the Endoplasmic Reticulum Stress Response (ERSR) in human glioma: Validation (AID 504836; active means well fitted curve in the direction sought with a large enough effect; an effect the other way counts as inactive or inconclusive)
# How it was run: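 Stably transfected U87-MG human glioma cells carrying a GRP78-based luminescent sensor were seeded at 1000 cells/well, pin-dosed with compounds and incubated 16 h. Luciferase reagent was then added, and end-point luminescence was read after 10 min at room temperature.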
# [5] = qHTS for Inhibitors of the Functional Ribonucleoprotein Complex (vRNP) of Lassa (LASV) Arenavirus: LASV Primary Screen - GLuc reporter signal (AID 1347082; calls by dose curve; tested in HEK293 reporter line; further: nearly all actives have a fitted effect of over 60% in size)
# [6] = qHTS for Inhibitors of the Functional Ribonucleoprotein Complex (vRNP) of Lassa (LASV) Arenavirus: Viability assay - alamar blue signal for LASV Primary Screen (AID 1347083; calls by dose curve; tested in HEK293 reporter line; further: nearly all actives have a fitted effect of over 80% in size)
# [7] = qHTS for Inhibitors of the Functional Ribonucleoprotein Complex (vRNP) of Lymphocytic Choriomeningitis Arenaviruses (LCMV): Viability assay - alamar blue signal for LCMV Primary Screen (AID 1347085; calls by dose curve; tested in HEK293 reporter line; further: nearly all actives have a fitted effect of over 80% in size)
# [8] = molecular target: Nucleoprotein (Lymphocytic choriomeningitis virus (strain Armstrong)) (UniProt P09992); experiment: qHTS for Inhibitors of the Functional Ribonucleoprotein Complex (vRNP) of Lymphocytic Choriomeningitis Arenaviruses (LCMV): LCMV Primary Screen - GLuc reporter signal (AID 1347086); further: nearly all actives have a fitted effect of over 70% in size
# CRL-7250 = normal cell line; experiment: qHTS assay to identify novel small-molecules to repurpose for Merkel cell carcinoma treatment (AID 1296009; active means well fitted curve in the direction sought with a large enough effect; an effect the other way counts as inactive or inconclusive; further: nearly all actives have a fitted effect of over 60% in size); conditions: MCC and control cell lines, CellTiter-Glo viability, 72 h; series mostly up to 92 µM
# How it was run: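 Viability readout: ATP luminescence (CellTiter-Glo) after 72 hr drug exposure at 37 degree celsius. Dose-response format was 8 points for NPC and 11 points for MIPE; data normalized to in-plate controls.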
# [9] = qHTS profiling of the MIPE4 collection as inhibitors of Plasmodium falciparum (3D7) proliferation (AID 743344; call rule not given here); conditions: P. falciparum 3D7 in erythrocytes, SYBR Green DNA fluorescence, 72 h; at 28.5 µM (top of the series) unless noted
# How it was run: (§1)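 Parasite DNA was quantified by SYBR Green I fluorescence (ex 485, em 535 nm) after overnight lysis in saponin/Triton buffer at room temperature. Cultures at 0.3% parasitemia and 2.5% hematocrit were first exposed to compound for 72 h at 37 C; signals were normalised to artemisinin (0.29 uM) and vehicle wells.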
# [10] = qHTS profiling of the MIPE4 collection as inhibitors of Plasmodium falciparum (HB3) proliferation (AID 743347; call rule not given here); conditions: P. falciparum HB3 in erythrocytes, SYBR Green DNA, 72 h; at 28.5 µM (top of the series) unless noted
# How it was run: as §1
# [11] = Cytotoxicity counterscreen for inhibitors of SARS-CoV-2 cell entry (AID 1645845); further: nearly all actives have a fitted effect of over 50% in size
# How it was run: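 After a 15 min room-temperature ATPLite 1step step, luminescence reflected ATP remaining in HEK293-ACE2 cells exposed to compound for 1 h plus 48 h at 37 C, with percent activity set by cell and no-cell controls.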
# [12] = Primary qHTS to identify inhibitors of SARS-CoV-2 cell entry (AID 1645846); conditions: activity change, negative = inhibition: at 57.1 µM (top of the series) unless noted; further: nearly all actives have a fitted effect of over 45% in size
# How it was run: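 Inhibition of spike-mediated entry was scored in human ACE2-transfected Expi293F cells. Particles were MLV-pseudotyped with Wuhan-Hu-1 S carrying a 19-aa C-terminal deletion; signal was luciferase after two days, scaled between spike PP and fusion-protein-free PP.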
# [13] = molecular target: Bile acid receptor (Homo sapiens) (UniProt Q96RI1); experiment: qHTS assay for small molecule agonists of farnesoid X receptor signaling (AID 588527); conditions: HEK293T FXR-UAS-bla, beta-lactamase ratio, 16 h; activation: stronger effect = higher value
# How it was run: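 FXR-UAS-bla HEK293T cells (10% dialyzed FBS) preincubated 5-7 h at 37 C, then compounds at up to 92 uM for 16 h at 37 C. CCF4 beta-lactamase read-out after 2 h RT. Normalized to chenodeoxycholic acid (100 uM) and DMSO; Hill fit gave EC50 and efficacy.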
# [14] = molecular target: Peroxisome proliferator-activated receptor delta (Homo sapiens) (UniProt Q03181); experiment: qHTS assay for small molecule agonists of peroxisome proliferator-activated receptor delta signaling (AID 588534)
# How it was run: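 Agonist-mode beta-lactamase reporter readout (CCF4 dye, 2 h at RT) after 18 h at 37 °C exposure to a titration; Hill-equation fitting gave EC50 and maximal response.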
# [15] = qHTS profiling of the MIPE4 collection as inhibitors of Plasmodium falciparum (DD2) proliferation (AID 743345; call rule not given here); conditions: P. falciparum Dd2 in erythrocytes, SYBR Green DNA, 72 h; at 28.5 µM (top of the series) unless noted
# How it was run: as §1
# Alpha-galactosidase (Coffea arabica), sequence (Q42656 whole entry, looked up): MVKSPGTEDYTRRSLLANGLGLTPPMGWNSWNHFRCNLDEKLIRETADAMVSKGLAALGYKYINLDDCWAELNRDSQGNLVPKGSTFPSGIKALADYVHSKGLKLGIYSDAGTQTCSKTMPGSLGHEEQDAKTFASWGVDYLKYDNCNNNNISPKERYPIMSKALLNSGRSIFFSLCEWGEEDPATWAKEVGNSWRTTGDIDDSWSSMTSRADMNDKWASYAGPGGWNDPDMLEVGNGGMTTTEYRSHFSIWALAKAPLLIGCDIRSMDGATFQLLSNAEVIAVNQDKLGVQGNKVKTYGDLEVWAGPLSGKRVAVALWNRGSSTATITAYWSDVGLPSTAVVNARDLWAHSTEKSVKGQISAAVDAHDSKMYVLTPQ
# Nucleoprotein (Lymphocytic choriomeningitis virus (strain Armstrong)), sequence (P09992 whole entry, looked up): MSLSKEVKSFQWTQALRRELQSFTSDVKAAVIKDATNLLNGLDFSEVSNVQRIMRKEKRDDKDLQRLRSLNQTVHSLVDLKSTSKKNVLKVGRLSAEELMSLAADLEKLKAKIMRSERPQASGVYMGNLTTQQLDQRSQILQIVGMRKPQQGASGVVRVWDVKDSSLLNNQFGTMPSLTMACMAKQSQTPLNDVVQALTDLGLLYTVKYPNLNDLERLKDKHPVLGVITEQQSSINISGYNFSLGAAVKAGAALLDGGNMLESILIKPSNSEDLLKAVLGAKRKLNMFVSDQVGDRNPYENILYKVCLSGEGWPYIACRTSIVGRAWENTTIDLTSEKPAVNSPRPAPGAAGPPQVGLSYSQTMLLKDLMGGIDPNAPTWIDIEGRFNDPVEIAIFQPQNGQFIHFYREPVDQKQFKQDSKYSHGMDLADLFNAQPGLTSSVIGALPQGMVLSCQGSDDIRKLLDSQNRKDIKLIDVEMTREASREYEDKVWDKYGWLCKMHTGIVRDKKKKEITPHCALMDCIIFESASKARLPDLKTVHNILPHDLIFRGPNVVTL
# Peroxisome proliferator-activated receptor delta (Homo sapiens), sequence (Q03181 whole entry, looked up): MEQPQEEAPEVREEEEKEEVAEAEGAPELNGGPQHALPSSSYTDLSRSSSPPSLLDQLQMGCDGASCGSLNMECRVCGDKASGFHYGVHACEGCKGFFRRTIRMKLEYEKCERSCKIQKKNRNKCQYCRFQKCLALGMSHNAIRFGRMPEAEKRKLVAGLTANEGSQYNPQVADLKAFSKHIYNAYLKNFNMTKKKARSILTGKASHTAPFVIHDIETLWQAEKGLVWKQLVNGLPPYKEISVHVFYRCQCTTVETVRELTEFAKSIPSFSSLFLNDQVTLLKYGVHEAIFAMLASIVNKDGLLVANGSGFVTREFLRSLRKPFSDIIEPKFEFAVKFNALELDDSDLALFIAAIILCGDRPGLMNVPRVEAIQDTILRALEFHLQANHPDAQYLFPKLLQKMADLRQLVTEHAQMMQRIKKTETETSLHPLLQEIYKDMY
# Bile acid receptor (Homo sapiens), sequence (Q96RI1 whole entry, looked up): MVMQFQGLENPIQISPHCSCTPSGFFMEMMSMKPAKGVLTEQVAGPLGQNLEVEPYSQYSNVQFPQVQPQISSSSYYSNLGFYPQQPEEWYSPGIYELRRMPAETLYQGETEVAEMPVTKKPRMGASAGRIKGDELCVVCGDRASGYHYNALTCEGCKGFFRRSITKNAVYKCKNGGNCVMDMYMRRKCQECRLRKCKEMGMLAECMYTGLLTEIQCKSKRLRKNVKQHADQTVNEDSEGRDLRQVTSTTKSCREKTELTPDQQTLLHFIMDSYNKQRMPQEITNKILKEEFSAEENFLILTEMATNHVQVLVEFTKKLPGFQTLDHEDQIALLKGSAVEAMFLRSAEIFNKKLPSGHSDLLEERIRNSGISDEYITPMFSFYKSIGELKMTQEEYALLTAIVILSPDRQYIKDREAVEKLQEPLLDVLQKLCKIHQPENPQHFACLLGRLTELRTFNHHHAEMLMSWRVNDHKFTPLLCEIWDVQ
compound,measurement,setting,value
COc1ccccc1N1CCN(CCN(C(=O)C2CCCCC2)c2ccccn2)CC1,outcome,[1],inactive
same,outcome,[2],inactive
same,Potency,[3],inactive
same,outcome,[4],inactive
same,Potency,[5],inactive
same,Potency,[6],inactive
same,Potency,[7],inactive
same,Potency,[8],inactive
same,Potency,CRL-7250,inactive
c1coc(CNc2ncnc3nc[nH]c23)c1,"parasite growth, % of DMSO control",[9],71.1%
same,"growth, % of control",[10],65.3%
same,Potency,[5],inactive
same,Potency,[6],inactive
same,Potency,[7],inactive
same,Potency,[8],inactive
same,Potency,[11],inactive
same,"activity change, negative = inhibition",[12],0.628%
same,Potency,CRL-7250,inactive
Cc1ccccc1C(C(=O)NC1CCCCC1)N(C(=O)CNc1ccc(C#N)cc1)c1cccc(F)c1 (centres undefined),Potency,[5],inactive
same,Potency,[6],inactive
same,Potency,[7],inactive
same,Potency,[8],inactive
same,Potency,[11],inactive
same,"activity change, negative = inhibition",[12],1.58%
same,Potency,CRL-7250,inactive
O=[N+]([O-])c1ccc(-c2nc(-c3ccc(F)cc3)c(-c3ccncc3)[nH]2)cc1,outcome,[1],inactive
same,outcome,[2],inactive
same,Potency,[3],inactive
same,outcome,[4],inactive
same,Potency,[5],inactive
same,Potency,[6],inactive
same,Potency,[7],inactive
same,Potency,[8],inactive
same,Potency,CRL-7250,inactive
O=C(Nc1nc2ccccc2n1CCN1CCOCC1)c1cccc([N+](=O)[O-])c1,outcome,[4],inactive
same,Potency,[5],inactive
same,Potency,[6],inactive
same,Potency,[7],inactive
same,Potency,[8],inactive
same,Potency,[11],inactive
same,"activity change, negative = inhibition",[12],-0.348%
same,Potency,CRL-7250,inactive
CC1=C(C(=O)Nc2cc3cn[nH]c3cc2F)C(c2ccc(C(F)(F)F)cc2)CC(=O)N1 (centres undefined),Potency,[5],inactive
same,Potency,[6],inactive
same,Potency,[7],inactive
same,Potency,[8],inactive
same,Potency,[11],inactive
same,"activity change, negative = inhibition",[12],-23.5%
same,Potency,CRL-7250,inactive
O=C(/C=C/C=C/c1ccc2c(c1)OCO2)N1CCCCC1,activation,[13],4.73% (inactive)
same,Potency,[14],inactive
same,Potency,[5],inactive
same,Potency,[6],inactive
same,Potency,[7],inactive
same,Potency,[8],inactive
same,Potency,[11],inactive
same,"activity change, negative = inhibition",[12],-9.28%
same,Potency,CRL-7250,inactive
O=C(NC1CCOCC1)c1ccc(-c2cc(-c3cn[nH]c3-c3ccccn3)ccn2)cc1,Potency,[5],inactive
same,Potency,[6],inactive
same,Potency,[7],inactive
same,Potency,[8],inactive
same,Potency,[11],inactive
same,"activity change, negative = inhibition",[12],-3.94%
same,Potency,CRL-7250,inactive
COc1ccc2c(OCc3nnc4ccc(-c5ccccc5)nn34)ccnc2c1,Potency,[5],inactive
same,Potency,[6],inactive
same,Potency,[7],inactive
same,Potency,[8],inactive
same,"activity change, negative = inhibition",[12],-13.2%
same,Potency,CRL-7250,inactive
CC=CCC=CCCC(=O)[C@H]1O[C@@H]1C(N)=O,"parasite growth, % of DMSO control",[9],65.1%
same,"parasite growth remaining, % of DMSO control (lower = more inhibition)",[15],87.5%
same,"growth, % of control",[10],71.3%
same,Potency,[5],inactive
same,Potency,[6],inactive
same,Potency,[7],inactive
same,Potency,[8],inactive
same,Potency,CRL-7250,inactive
